Screening results as filed in PubChem.
T cruzi growth-1 – blocks T. cruzi growth in NIH3T3 culture. T. cruzi beta-gal in NIH3T3, GalScreen luminescence, 90 h. inhibition, % at 8.34 µM. hit rate 5.9% among 77,000. AID 624255;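 active means mean inhibition above about 93%, with at least 55% of replicates each passing it, limit read from the data, passing the limit was not always enough; inconclusive means only one of those two conditions holds; inactive means neither condition holds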
Pf Dd2 growth – inhibitors of Plasmodium falciparum Dd2 growth | P. falciparum Dd2 growth, SYBR Green, 72 h; hits give low values | activity change, % at 10 µM | hit rate 2.3% among 94,000 | AID 1159554; in the data active means activity change below about -80%; inconclusive means no clear call, values can overlap the other calls
C diff growth – blocks growth of Clostridium difficile. hit rate 0.25% among 86,000. AID 1259249. growth activity, negative = inhibition, % at 16 µg/mL (by protocol). Clostridium difficile clinical isolate growth, OD600, 24 h; hits give low values;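 active means mean growth activity at or below -80% and every replicate also at or below -80%; inconclusive means mean at or below -80% but some replicate above -80%; inactive means mean growth activity above -80%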;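 further: 0% = DMSO wells and -100% = levofloxacin 16 µg/mL wells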
T cruzi growth-2 – Trypanosoma cruzi proliferation inhibition. shares compounds with T cruzi growth-1. hit rate 72% among 5,600. T. cruzi beta-gal in NIH3T3, GalScreen luminescence, 90 h. inhibition, % at 8.35 µM;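 active means mean replicate inhibition above about 95% and at least 55% of replicates individually reaching it, limit read from the data; inconclusive means only one of the two criteria is met; inactive means neither criterion is met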
T cruzi growth-3 – Trypanosoma cruzi proliferation inhibition. inhibition, % at 2.09 µM. T. cruzi beta-gal in NIH3T3, GalScreen luminescence, 90 h. AID 651740. hit rate 21% among 5,600. shares compounds with T cruzi growth-1;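 active means mean inhibition above about 95%, with at least 55% of replicates also reaching it, limit read from the data; inconclusive means meets just one of the two conditions; inactive means meets neither condition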;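 further: plate controls were neutral control median for no effect and positive control median for full effect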
NIH3T3 tox – kills mouse NIH/3T3 fibroblasts | NIH/3T3 viability, CellTiter-Glo ATP luminescence, 90 h | shares compounds with T cruzi growth-1 | AID 651742 | cytotoxicity (signal decrease), % at 8.35 µM | hit rate 14% among 5,600;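 active means mean signal decrease across replicates above about 35% based on untreated-well scatter, with enough replicates individually passing, limit read from the data; inconclusive means no rule stated though some were filed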;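 further: 0% = median of neutral control wells and 100% = median of positive control wells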
3T3 cytotox 2 – cytotoxicity in mouse NIH/3T3 fibroblasts; shares compounds with T cruzi growth-1; NIH/3T3 viability, CellTiter-Glo ATP luminescence, 90 h; inhibition, % at 24.9 µM; hit rate 56% among 5,600; AID 651744;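 active means mean loss of cell viability signal at or above a set limit, and enough replicates individually reaching it; inconclusive means meets only the mean limit or only the replicate share; inactive means meets neither condition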;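 further: 0% = median of neutral control wells and 100% = median of positive control wells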
Starred values were filed as active, the others as inactive; ? = inconclusive; . = not tested or not shown; ! = a repeat was not active. Shown are actives, neighbours in structure and some others; about 6.7% of the full set was active somewhere.

SMILES | T cruzi growth-1 | Pf Dd2 growth | C diff growth | T cruzi growth-2 | T cruzi growth-3 | NIH3T3 tox | 3T3 cytotox 2
Cc1noc(C)c1NC(=O)Nc1cccc2c1O[C@@H](CN(C)C(=O)NC1CCCCC1)[C@H](C)CN([C@@H](C)CO)C2=O | 13 | -13 | -1 | . | . | . | .
O=C(c1ccccc1F)N1CC(=O)N2[C@@H](CO)[C@H](c3ccc(-c4ccc(F)cc4)cc3)[C@@H]2C1 | . | -1 | 2 | . | . | . | .
C[C@@H]1CN([C@@H](C)CO)C(=O)c2cc(NC(=O)C3CCCCC3)ccc2O[C@@H](C)CCCCO[C@@H]1CN(C)S(=O)(=O)c1ccccc1 | 38 | -51 | -2 | . | . | . | .
CC(=O)N(C)C[C@H]1Oc2ncc(-c3ccccc3F)cc2C(=O)N([C@@H](C)CO)C[C@@H]1C | 26 | 40 | 0 | . | . | . | .
C[C@H]1CN([C@@H](C)CO)C(=O)c2cc(C3=CCCC3)cnc2O[C@@H]1CN(C)C(=O)Nc1ccc(C(F)(F)F)cc1 | 82 | -54 | -1 | . | . | . | .
CC1C=NC(S(=O)(=O)N2CC[C@@H]3[C@@H](CO)N(C)c4ccc(-c5ccc(F)cc5)cc4[C@@H]32)=N1 (stereo not given in full) | 64 | -17 | -21 | . | . | . | .
COCC(=O)Nc1ccc2c(c1)OC[C@@H](C)N(Cc1cc(F)ccc1F)C[C@@H](C)[C@H](OC)CN(C)C2=O | 47 | -71 | . | . | . | . | .
CC(C)CC#Cc1ccc([C@@H]2[C@@H](CO)N3CCCCN(S(=O)(=O)c4ccc(F)cc4)C[C@@H]23)cc1 | 105* | -2 | 1 | 108* | 72 | -3 | 89*
Cn1cnc(S(=O)(=O)N2CCCCN3[C@@H](CO)[C@H](c4ccc(-c5ccccc5F)cc4)[C@@H]3C2)c1 | 31 | -23 | -9 | . | . | . | .
CNC[C@H]1Oc2c(NS(=O)(=O)c3ccc(C)cc3)cccc2C(=O)N([C@H](C)CO)C[C@H]1C | 9 | 44 | 2 | . | . | . | .
COCC(=O)N1CCC2(CC1)CN(Cc1ccccc1Cl)[C@@H](CO)c1[nH]c3cc(OC)ccc3c12 | . | ? | 3 | . | . | . | .
COc1ccc2c3c([nH]c2c1)[C@H](CO)N(C(C)=O)CC31CCN(Cc2ccccc2Cl)CC1 | . | -50 | 2 | . | . | . | .
CN1C(=O)c2cc(NC(=O)c3ccc(Cl)cc3)ccc2OC[C@H]2O[C@H](CC(=O)NCc3cccc(F)c3)CC[C@H]21 | 101* | -16 | 11 | 67 | 47 | 1 | 14
N#Cc1cccc(-c2ccc([C@H]3[C@H]4CN(C(=O)Nc5cccc(F)c5)CCCCN4[C@H]3CO)cc2)c1 | 122* | -18 | 9 | 110* | 60 | -6 | -8
COc1ccccc1CNC(=O)C[C@H]1C[C@@H]2c3cc(NC(=O)NC4CCCC4)ccc3O[C@@H]2[C@@H](CO)O1 | 109* | 0 | 4 | 29 | 23 | -2 | -2
CCN1[C@@H]2c3ccc(-c4cccnc4)c(=O)n3C[C@H]1[C@H](CO)[C@H]2C(=O)NC1CCCC1 | . | 8 | -1 | . | . | . | .
COc1ccc(S(=O)(=O)Nc2cccc3c2O[C@H](CN(C)C(=O)Nc2ccc4c(c2)OCO4)[C@H](C)CN([C@@H](C)CO)C3=O)cc1 | -93 | -4 | -3 | . | . | . | .
N#C[C@H]1[C@@H](c2ccc(C#CC3CCCC3)cc2)[C@H](CO)N1C(=O)Cc1ccccn1 | . | -51 | -1 | . | . | . | .
COc1ccccc1-c1ccc2c(c1)O[C@@H](CN(C)C(=O)c1ccccc1)[C@H](C)CN([C@@H](C)CO)S2(=O)=O | 17 | -43 | 1 | . | . | . | .
CO[C@@H]1CN(C)C(=O)c2ccc(NS(C)(=O)=O)cc2OC[C@@H](C)N(C(=O)C2CCCCC2)C[C@H]1C | 50 | -27 | 1 | . | . | . | .
OC[C@@H]1[C@H](c2ccc(-c3ccc(F)cc3)cc2)[C@@H]2CN(Cc3ccncc3)CCCCN12 | 98* | -21 | 3 | 106* | 45 | 37* | 103*
C[C@H](CO)N1C[C@H](C)[C@@H](CN(C)C(=O)Nc2cccc3ccccc23)Oc2ccc(NC(=O)Nc3ccc(F)cc3)cc2CC1=O | -28 | -37 | -5 | . | . | . | .
COc1ccc(S(=O)(=O)N(C)C[C@H]2OCCCC[C@@H](C)Oc3ccc(NC(=O)Nc4ccc(F)cc4)cc3C(=O)N([C@@H](C)CO)C[C@H]2C)cc1 | 104 | -76 | 3 | . | . | . | .
COc1ccc2c3c(n(C)c2c1)[C@H](CO)N(C(=O)c1ccccc1)CC31CCN(C(C)=O)CC1 | . | -36 | -1 | . | . | . | .
